“And” between values parts separate entries of the source, which are not always exact repeats. Identical values can stand only once. Screen size: about 5,500 compounds; about 2,000 (36%) were called active. About 18% were inconclusive and are not listed. No stated cut-off is given here; in the data, active means normalized growth mostly below about 0.91 (no sharp cut-off); inconclusive means no clear call, values can overlap the other calls; inactive means mostly above about 0.92. Some of the results follow.
Test: chemical genetic growth profiling, strain panel (AID 1159580);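 further: tested at 20 µM; growth read once vehicle control cultures reached saturation at 30 °C; 1 = growth at the plate median or of vehicle wells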
Details: S. cerevisiae deletion strains, growth OD

Measured: normalized growth

COc1ccc(NS(=O)(=O)c2ccc(N)cc2)nn1
inactive: locus YAL013W, strain DEP1, stronger effect = lower value 1.01 | locus YAL021C, strain ccr4, stronger effect = lower value 0.989 | locus YAL026C, strain drs2, stronger effect = lower value 1 | locus YAL030W, strain snc1, stronger effect = lower value 0.996 | locus YBL061C, strain skt5, stronger effect = lower value 0.992 | locus YBR009C, strain hhf1, stronger effect = lower value 0.978 | locus YBR021W, strain FUR4, stronger effect = lower value 1.02 | locus YBR023C, strain chs3, stronger effect = lower value 1.01 | locus YBR171W, strain sec66, stronger effect = lower value 0.999 | locus YBR229C, strain ROT2, stronger effect = lower value 1.02 | locus YBR231C, strain swc5, stronger effect = lower value 1 | locus YBR279W, strain paf1, stronger effect = lower value 1 | locus YCL011C, strain gbp2, stronger effect = lower value 1.01 | locus YCL016C, strain dcc1, stronger effect = lower value 0.996 | locus YCL029C, strain bik1, stronger effect = lower value 0.996 | locus YCL069W, strain vba3, stronger effect = lower value 0.992 | locus YCR088W, strain abp1, stronger effect = lower value 1 | locus YDL005C, strain med2, stronger effect = lower value 0.998 | locus YDL035C, strain GPR1, stronger effect = lower value 1.02 | locus YDL040C, strain nat1, stronger effect = lower value 1 | locus YDL074C, strain BRE1, stronger effect = lower value 1.04 | locus YDL101C, strain DUN1, stronger effect = lower value 1.03 | locus YDL134C, strain PPH21, stronger effect = lower value 1.01 | locus YDL185W, strain tfp1, stronger effect = lower value 0.996 | locus YDL192W, strain arf1, stronger effect = lower value 0.99 | locus YDR001C, strain nth1, stronger effect = lower value 1.01 | locus YDR069C, strain doa4, stronger effect = lower value 1 | locus YDR101C, strain arx1, stronger effect = lower value 1 | locus YDR137W, strain rgp1, stronger effect = lower value 1 | locus YDR150W, strain NUM1, stronger effect = lower value 1.02 | locus YDR159W, strain sac3, stronger effect = lower value 0.907 | locus YDR162C, strain NBP2, stronger effect = lower value 1.01 | locus YDR195W, strain ref2 1 | locus YDR297W, strain sur2, stronger effect = lower value 0.989 | locus YDR318W, strain mcm21, stronger effect = lower value 0.988 | locus YDR334W, strain swr1, stronger effect = lower value 1.01 | locus YDR335W, strain msn5, stronger effect = lower value 1 | locus YDR388W, stronger effect = lower value 0.993 | locus YDR392W, strain spt3, stronger effect = lower value 0.881 | locus YDR502C, strain sam2, stronger effect = lower value 0.983 | locus YEL003W, strain gim4, stronger effect = lower value 1.02 | locus YEL037C, strain rad23, stronger effect = lower value 0.995 | locus YEL061C, strain CIN8 (second series), stronger effect = lower value 1.01 | locus YEL061C, strain CIN8, stronger effect = lower value 1.02 | locus YER015W, strain faa2, stronger effect = lower value 1.01 | locus YER016W, strain bim1, stronger effect = lower value 0.988 | locus YER110C, stronger effect = lower value 0.992 | locus YER111C, strain swi4, stronger effect = lower value 0.995 | locus YER155C, strain BEM2 (second series), stronger effect = lower value 0.962 | locus YER155C, strain BEM2, stronger effect = lower value 1 | locus YER167W, strain BCK2, stronger effect = lower value 1.01 | locus YFR010W, strain ubp6, stronger effect = lower value 1 | locus YGL078C, strain dbp3, stronger effect = lower value 0.986 | locus YGL086W, strain mad1, stronger effect = lower value 0.995 | locus YGL167C, strain pmr1, stronger effect = lower value 0.999 | locus YGL173C, strain kem1, stronger effect = lower value 1 | locus YGL227W, strain vid30, stronger effect = lower value 1 | locus YGL240W, strain doc1, stronger effect = lower value 0.987 | locus YGL248W, strain PDE1, stronger effect = lower value 1.03 | locus YGL253W, strain hxk2, stronger effect = lower value 1.01 | locus YGR135W, strain pre9, stronger effect = lower value 0.982 | locus YGR252W, strain gcn5, stronger effect = lower value 0.953 | locus YHR013C, strain ard1, stronger effect = lower value 0.987 | locus YHR027C, strain rpn1, stronger effect = lower value 0.999 | locus YHR030C, strain SLT2, stronger effect = lower value 1.02 and 0.989 | locus YHR079C, strain IRE1 (second series), stronger effect = lower value 0.998 | locus YHR079C, strain IRE1, stronger effect = lower value 0.995 | locus YHR094C, strain hxt1, stronger effect = lower value 0.984 | locus YHR129C, strain ARP1, stronger effect = lower value 1.01 | locus YHR142W, strain chs7, stronger effect = lower value 1 | locus YHR200W, strain rpn10, stronger effect = lower value 0.999 | locus YIL066C, strain RNR3, stronger effect = lower value 1.03 | locus YIL073C, strain SPO22, stronger effect = lower value 0.965 | locus YIL125W, strain kgd1, stronger effect = lower value 0.996 | locus YIR030C, strain dcg1, stronger effect = lower value 0.99 | locus YJL092W, strain hpr5, stronger effect = lower value 1 | locus YJL095W, strain BCK1 (second series), stronger effect = lower value 1 | locus YJL095W, strain BCK1, stronger effect = lower value 1.05 and 1.01 | locus YJL115W, strain asf1, stronger effect = lower value 0.996 | locus YJL129C, strain trk1, stronger effect = lower value 1 | locus YJL134W, strain LCB3, stronger effect = lower value 1.01 | locus YJL154C, strain vps35, stronger effect = lower value 0.997 | locus YJL164C, strain tpk1, stronger effect = lower value 0.985 | locus YJL166W, strain qcr8, stronger effect = lower value 1.02 | locus YJL168C, strain set2, stronger effect = lower value 0.996 | locus YJL187C, strain SWE1 (second series), stronger effect = lower value 1.03 | locus YJR043C, strain POL32, stronger effect = lower value 1.01 | locus YJR066W, strain TOR1, stronger effect = lower value 0.934

— PubChem BioAssay AID1159580 (chemical genetic matrix, 2015)
